PubChem BioAssay AID431 (Sanford-Burnham Center for Chemical Genomics, 2006)
The campaign covered roughly 63,000 compounds. About 1,100 (1.7%) were called active. For the sample, actives were picked, then their nearest neighbours and some compounds at random. Measured potencies and affinities stand elsewhere. Unmarked numbers belong to inactive results.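 How the source made its calls: active means compounds whose percent cytotoxicity in the single-dose primary screen, scaled between solvent and toxic-drug controls, exceeds 50; inactive means the rest.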

Experiment: cytotoxicity in KRAS-transformed pancreatic duct cells, primary screen, cell-based, fluorescence, HTS (AID 431);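 further: 0% = DMSO solvent wells and 100% = doxorubicin-treated wells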
Conditions: HPDE-C7K KRASV12 cells, Alamar Blue viability, 48 h; at 10 µM; active compounds read high
Molecule `O=C(CN1C(=O)COc2ccccc21)c1ccc(Cl)cc1` has a cytotoxicity of -0.2%. Work on `COc1ccc(CNC(=O)CSc2nc3nc(C)cc(C)n3n2)cc1` yielded a cytotoxicity of 1.6%. With `COC(=O)C1=C(C)NC2=C(C(=O)c3ccccc32)C1c1ccc(-c2ccc(C(=O)O)cc2)o1` (stereo not given) the cytotoxicity was 62.8% (active). `c1cc(CNc2ccc3c(c2)OCO3)ccn1` gave a cytotoxicity of -0.7%. In the case of `CCCCCn1c(N)c(C#N)c2nc3ccccc3nc21`, the cytotoxicity is reported as 2.3%. `CCOCCCNS(=O)(=O)c1ccc2c(c1)OCCO2` showed a cytotoxicity of 11.2%. With `O=C1CN(C(=O)c2cccs2)c2ccccc2N1` the cytotoxicity was -12.5%. With `C=C(C)COc1ccc(-c2nc(N)ncc2-c2ccc(OC)cc2)c(O)c1` the cytotoxicity was 120% (active). For `Nc1c(S(=O)(=O)c2cccs2)c2nc3ccccc3nc2n1/N=C/c1cccc(O)c1`, the cytotoxicity was 65.7% (active). For `C=CCOC(=O)c1[nH]c2c(c1C)C(=O)CC(c1ccco1)C2` (stereo not given), the cytotoxicity was 67.6% (active). `Cc1oc(C)c2c(=O)ccc3c(c12)OC(N)=C(C#N)C3c1ccccc1` (stereo not given) gave a cytotoxicity of -7.8%. In the case of `CCN(CC)c1ccc(NC(=O)Nc2cccc(C(C)=O)c2)cc1`, the cytotoxicity is reported as 16.4%. For `CCSc1nnc(NC(=O)CSc2nnc(Cc3cccn3C)n2-c2ccc(F)cc2)s1`, the cytotoxicity was 49.5%. Work on `COc1ccc(N2CCN(C(=O)CN3C(=O)C4CC=CCC4C3=O)CC2)cc1` (stereo not given) yielded a cytotoxicity of 0.2%. Work on `O=C(COCCOCC(=O)N(c1ccccn1)C1CCCCC1)N(c1ccccn1)C1CCCCC1` yielded a cytotoxicity of -24%. Work on `O=C(COc1ncnc2ccc(Br)cc12)Nc1ccc(N2CCOCC2)cc1` yielded a cytotoxicity of -7.7%. For `Oc1ccc(Nc2nc(-c3ccc(O)cc3)cs2)cc1`, the cytotoxicity was 84.1% (active). For `CCCC(=O)N1CCN(c2ccc(NC(=O)c3cc4ccccc4o3)cc2)CC1`, the cytotoxicity was -19%. `Cc1cc(C(=O)CSc2nnc(-c3ccccc3)n2C)c(C)n1C` showed a cytotoxicity of 16.6%. Work on `O=C(c1cccs1)N1CCOCC1` yielded a cytotoxicity of -26.6%. `CCN1CCCC1CNc1ncnc2c1[nH]c1ccc(Cl)cc12` (stereo not given) gave a cytotoxicity of 10.9%. `Cc1ccc2c(c1)C(c1ccccc1)N(C(=O)c1ccc(Br)o1)CC(=O)N2` (stereo not given) showed a cytotoxicity of -13.7%. `CCCCCCc1cc2cc(C(=O)NC)c(=N)oc2cc1O` showed a cytotoxicity of 30.5%. For `CC1C(=O)C(C)C(c2ccc3c(c2)OCO3)NC1c1ccc2c(c1)OCO2` (stereo not given), the cytotoxicity was 1.3%. In the case of `c1ccc(Cn2nnc3c(N4CCCC4)ncnc32)cc1`, the cytotoxicity is reported as 8.8%. `COc1ccc(CCNC(=O)c2ccncc2)cc1OC` showed a cytotoxicity of -13.2%. In the case of `Cn1nc(-c2ccc(Cl)cc2)c2cc(C(=O)N3CCOCC3)sc21`, the cytotoxicity is reported as 8.6%. With `O=C(NC1CCCC1)C1CC1c1ccccc1` (stereo not given) the cytotoxicity was 17.8%. For `COCCN1Cc2cccc(C(=O)Nc3cccc(OC)c3)c2C1=O`, the cytotoxicity was -3.5%. For `Cn1nnnc1CCOCCc1nnnn1C`, the cytotoxicity was 14.6%. Work on `C=CCn1c(SCCN2CCOCC2)nc2c1c(=O)[nH]c(=O)n2C` yielded a cytotoxicity of -10.8%. Work on `CCc1cn([C@H]2C[C@H](O)[C@@H](CO)O2)c(=O)[nH]c1=O` yielded a cytotoxicity of -1.3%. In the case of `O=C(CC1(O)C(=O)N(Cc2ccc3c(c2)OCO3)c2ccccc21)c1ccccc1` (stereo not given), the cytotoxicity is reported as -28%. With `CCCCCc1c(C)nc(Nc2nc(C)c3cc(OC)ccc3n2)[nH]c1=O` the cytotoxicity was 9.7%. Work on `Cc1ccc(C)n1-c1ncn[nH]1` yielded a cytotoxicity of 1.3%. Work on `O=C(O)COc1ccc2nsnc2c1Cl` yielded a cytotoxicity of -27.6%. `O=C(Nc1ccc(S(=O)(=O)N2CCOCC2)cc1)c1ccc(Br)o1` showed a cytotoxicity of -9.2%. Work on `COC(=O)C1=C(C)NC(=O)C1(NC(=O)CN1CCCC1=O)C(F)(F)F` (stereo not given) yielded a cytotoxicity of 13.1%. For `CCOC(=O)N1CCN(C2=CC(=O)OC23CCCCC3)CC1`, the cytotoxicity was 3.3%. `CC(Oc1ccccc1)C(=O)N1CCCc2ccccc21` (stereo not given) showed a cytotoxicity of -9.7%. In the case of `CCCc1ccc(Oc2cn[nH]c2-c2ccc(O)cc2O)cc1`, the cytotoxicity is reported as 29.1%. `CC1CCCN(c2nc3ccccc3nc2C(C#N)S(=O)(=O)c2ccccc2)C1` (stereo not given) showed a cytotoxicity of 47.8%. `O=C(NCc1nc2ncc(Br)cc2[nH]1)c1ccccc1` showed a cytotoxicity of -7.6%. With `COC(=O)c1c(NC(C)=O)sc2c1CCCC2` the cytotoxicity was 3.4%. For `CC(=O)N1CCc2cc(S(=O)(=O)NC(CC(C)C)C(=O)Nc3ccc4c(c3)OCCO4)ccc21` (stereo not given), the cytotoxicity was 7.7%. `COc1cccc(C2=NOC(C(=O)NC(C)C)C2)c1` (stereo not given) showed a cytotoxicity of -9.8%. With `COc1cc2c(C#N)c(N3CCCCC3)nc(N)c2c(N)n1` the cytotoxicity was 56.9% (active). With `CCn1c2ccccc2c2cc(/C=N/n3cnnc3)ccc21` the cytotoxicity was 16.2%. With `CCc1ccc2[nH]c(=O)c(CN(CCO)C(=O)NCc3ccccc3)cc2c1` the cytotoxicity was -4.1%. In the case of `CCOC(=O)c1[nH]c2ccc(F)cc2c1N=C(C)N(CC)CC`, the cytotoxicity is reported as -17.4%. Work on `CCCCC(=O)c1c(O)c2ccccc2oc1=O` yielded a cytotoxicity of 17.2%. Work on `Oc1c(CN2CCOCC2)cc(COCc2ccccc2)c2cccnc12` yielded a cytotoxicity of 30.7%. With `CC(=O)Nc1cc2c(cc1C(=O)c1ccc(C)cc1)OCCO2` the cytotoxicity was 0.7%. In the case of `COc1nc(Nc2nc3ccccc3c(=O)[nH]2)nc2ccc(C)cc12`, the cytotoxicity is reported as 91.7% (active). For `Cc1ccc2[nH]c(=O)c(CN(Cc3ccccc3)Cc3nnnn3C3CCCC3)cc2c1`, the cytotoxicity was 47.8%. `O=C(Cn1c(CN2CCCCC2)nc2ccccc2c1=O)NCc1ccco1` gave a cytotoxicity of -21.9%. For `Cn1cccc1C(C(=O)NC1CCCCC1)N(C(=O)Cc1cccs1)C1CC1` (stereo not given), the cytotoxicity was -22.4%. Work on `Clc1ccc(-n2ncc3c(NCc4ccco4)ncnc32)cc1` yielded a cytotoxicity of 8.8%. With `O=C(Nc1ccc(N2CCN(Cc3ccccc3Cl)CC2)cc1)c1cccnc1` the cytotoxicity was 16.7%. With `CCn1c(Cc2ccccc2)nnc1SCC(=O)Nc1nc2ccccc2s1` the cytotoxicity was 8.8%. For `COCCNC(=O)CN1CCC(NC(=O)Nc2ccccc2)CC1`, the cytotoxicity was -1%. For `CCS(=O)(=O)CCSc1nc2ccccc2s1`, the cytotoxicity was -6%. Work on `Cn1c(=O)c2[nH]cnc2n(-c2ccccc2)c1=O` yielded a cytotoxicity of -4.3%. `Cc1cc(C)nc(Nc2n[nH]c(COc3ccc(Cl)cc3)n2)n1` gave a cytotoxicity of 1.1%. Work on `OC(Cn1ccnc1)c1ccc(Cl)cc1Cl` (stereo not given) yielded a cytotoxicity of 0.4%. `O=C(O)c1cc(NCc2c(F)cccc2Cl)ccc1N1CCOCC1` gave a cytotoxicity of -14.3%. `CCN(CC)C(=O)c1csc(Nc2ccc(C)cc2)n1` gave a cytotoxicity of -18.4%. With `CCn1c(SCC(=O)c2ccccc2)nnc1-c1cc2cc(Br)ccc2o1` the cytotoxicity was 8%. Molecule `COc1ccc(OC)c(S(=O)(=O)N(C)CC(=O)N2CCN(c3cccc(Cl)c3)CC2)c1` has a cytotoxicity of -14.2%. `COc1ccc2c(c1)CCc1c(C(=O)Nc3ccn(Cc4ccc(C)cc4)n3)noc1-2` showed a cytotoxicity of -1.5%. `Cc1csc(NC(=O)CSc2nc(C)cs2)n1` gave a cytotoxicity of 6.5%. Molecule `O=S(=O)(NCCO)c1cccc2cccnc12` has a cytotoxicity of -9.3%. With `CN(c1ccc(O)cc1)c1nc(-c2ccccc2)cs1` the cytotoxicity was 4.5%. Molecule `CC1CC(C)CN(C(=O)Cn2c(=O)n(CCCCC(=O)NC3CCCC3)c(=O)c3ccccc32)C1` (stereo not given) has a cytotoxicity of -3.9%. For `COc1cc2nc(CC(C)C)n(NC(=O)c3ccccc3)c(=O)c2cc1OC`, the cytotoxicity was -0.2%. In the case of `Cc1ccc(-c2csc3ncnc(-n4nc(C)cc4N)c23)cc1`, the cytotoxicity is reported as -8.1%. Work on `CCOc1cc2c(C#N)c(N3CCOCC3)nc(N)c2c(N)n1` yielded a cytotoxicity of 22.5%. `CC1CN(S(=O)(=O)c2cn(C)c(=O)n(C)c2=O)CC(C)O1` (stereo not given) gave a cytotoxicity of 14.8%. `COc1ccc(C2C(C(C)=O)=C(C)Nc3ncnn32)cc1OC` (stereo not given) gave a cytotoxicity of -18.7%. For `Cc1csc(SCc2c(C(=O)O)oc3ccccc23)n1`, the cytotoxicity was -0.8%. With `COc1ccc(C/C(O)=C(\C#N)c2nc3ccccc3s2)cc1` the cytotoxicity was 46.6%. `COc1cccc(NC(=O)Cn2nnc(-c3ccccc3N)n2)c1` showed a cytotoxicity of 6.3%. For `Cc1ccccc1S(=O)(=O)Cc1ccc(C(=O)N2CCN(c3cccc(C)c3C)CC2)o1`, the cytotoxicity was 73.9% (active). For `C/C(=N\O)C(=O)C(CN1CCCCC1)CN1CCCCC1`, the cytotoxicity was -6.8%. In the case of `Cc1n[nH]c(C)c1Cc1ccc(C(=O)O)cc1`, the cytotoxicity is reported as -13.2%. In the case of `CCOc1ccccc1N1CC(O)=C(c2nc3ccccc3s2)C1=N`, the cytotoxicity is reported as 64.8% (active). `CCOC(=O)N1CCN(c2ncnc3c2[nH]c2ccc(OC)cc23)CC1` gave a cytotoxicity of 18.4%. With `N#Cc1nc(COc2ccc(-c3ccccc3)cc2)oc1NCc1cccnc1` the cytotoxicity was 83.1% (active). `CCSc1nnc(NC(=O)NC(CC)(C(F)(F)F)C(F)(F)F)s1` gave a cytotoxicity of 19.4%. `CSc1ccc(Cl)c(C(=O)OCC(=O)N2CCOCC2)c1` gave a cytotoxicity of -13.8%. In the case of `COc1ccc(-c2nsc3c(N4CCCC4)ncnc23)cc1`, the cytotoxicity is reported as 11.5%. In the case of `COc1ccc(C2=NOC(C(=O)NCc3ccc(F)cc3)C2)cc1OC` (stereo not given), the cytotoxicity is reported as 58.9% (active). In the case of `CC1(N2CCOCC2)CC2(O)C(=[N+]1[O-])CCc1c2no[n+]1[O-]` (stereo not given), the cytotoxicity is reported as 58.3% (active). For `O=C(Nc1ccc2oc(-c3ccccc3F)nc2c1)c1ccc2c(c1)OCCO2`, the cytotoxicity was 83.6% (active). With `Cc1ccccc1-c1nc(CS(=O)(=O)CC(=O)NCc2ccc3c(c2)OCO3)c(C)o1` the cytotoxicity was 14.4%. In the case of `COc1ccc(CCNC2CC(=O)N(CCc3ccc(OC)c(OC)c3)C2=O)cc1OC` (stereo not given), the cytotoxicity is reported as 6.1%. In the case of `CC(=O)Nc1cccc(NC(=O)CSc2ncc(-c3ccc(Cl)cc3)n2Cc2ccco2)c1`, the cytotoxicity is reported as 83.5% (active). `COc1cccc(NC(=O)C2CCCN(S(=O)(=O)c3cccc4cccnc34)C2)c1` (stereo not given) gave a cytotoxicity of 20.1%. `CCOC(=O)NC1(C(F)(F)F)C(=O)NC(C)=C1C#N` (stereo not given) showed a cytotoxicity of 2.9%. Work on `Cc1ccc(-n2nnc3c(SCC(=O)NCc4ccco4)ncnc32)cc1` yielded a cytotoxicity of 8.5%.
